Compound activity as filed in PubChem.
PNC assembly inh = High Content Assay for Compounds that inhibit the Assembly of the Perinucleolar Compartment; PC3M PTB-GFP, PNC prevalence imaging, 16 h; active compounds read low; activity change (PNC), negative = inhibition, % at 10 µM; AID 2417, 2010; 3.1% of 140,000 active;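 active = readout at or below -70, meaning at least 70% loss of cells showing the perinucleolar compartment, a nuclear body marking cancer cells; inconclusive = readout between -30 and a set limit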;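 note: plate controls were DMSO wells for no effect and camptothecin positive control wells for full effect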
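PC3M cells stably expressing PTB-GFP, 750–1000 cells/well, treated 16 h at 37 °C with compound (23 nl of library stock), in duplicate. After paraformaldehyde fixation and Hoechst stain, imaged at 20x; PNC prevalence scored by image analysis.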
HPGD inh = qHTS Assay for Inhibitors of HPGD (15-Hydroxyprostaglandin Dehydrogenase); 4.3% of 150,000 active; purified HPGD, NADH fluorescence kinetic, PGE2 substrate; Potency, µM, without a hit: at the highest dose activity change, negative = inhibition, most hits filed as inhibitors; 15-hydroxyprostaglandin dehydrogenase [NAD(+)] (Homo sapiens), P15428; note: potency is the fitted concentration of half-maximal effect; % is set by controls: 0 for no effect and ±100 for the full control effect
Target sequence (P15428 whole entry, looked up): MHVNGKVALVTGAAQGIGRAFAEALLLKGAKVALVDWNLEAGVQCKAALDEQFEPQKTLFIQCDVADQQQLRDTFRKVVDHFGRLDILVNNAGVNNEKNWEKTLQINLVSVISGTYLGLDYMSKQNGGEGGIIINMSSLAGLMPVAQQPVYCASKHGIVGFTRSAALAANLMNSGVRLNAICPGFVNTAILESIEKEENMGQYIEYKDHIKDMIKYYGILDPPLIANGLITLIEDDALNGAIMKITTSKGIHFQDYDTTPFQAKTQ
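20 nM HPGD preincubated 15 min at room temperature with compound in 50 mM Tris-HCl pH 8, 0.01% Tween 20. Started with 1 mM NAD+ and 30 uM prostaglandin E2; NADH fluorescence (360/450 nm) read 5 times over 30-s intervals, last minus first.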
HTT aggregate = qHTS Multiplex Assay to Identify Dual Action Probes in a Cell Model of Huntington: Aggregate Formation (GFP) | PC12 HttQ103-GFP aggregates, Acumen cytometry, 40 h | Potency, µM (series often up to 46.1 µM), inactives show at the top dose activity change, negative = inhibition, actives largely listed as inhibitors | 1.1% of 220,000 active | AID 1688, 2009; active = well fitted curve in the direction sought with a large enough effect; inconclusive = small, poorly fitted or top-dose-only effect, or another doubt; inactive = no such curve, though single readings can be large; an effect the other way counts as inactive or inconclusive; note: potency is the fitted concentration of half-maximal effect; % is set by controls: 0 for no effect and ±100 for the full control effect; nearly all actives have a fitted effect of over 60% in size
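PC12 cells stably carrying ecdysone-inducible HTT exon 1 Q103–GFP were induced with tebufenozide (100 nM final) and treated with library compounds in titration. GFP aggregates in lysates were counted by laser scanning cytometry.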
RGS12 GoLoco inh = qHTS Assay for Inhibitors of RGS12 GoLoco Motif Activity (Red Fluorophore). 0.44% of 230,000 active. Gai1:RGS12 GoLoco peptide FP, rhodamine, 10 min. AID 880, 2007. Potency, µM (titrated, usually from 61.6 µM), for the others: at the highest dose activity, negative = inhibition, most hits filed as inhibitors. Guanine nucleotide-binding protein G(i) subunit alpha-1 (Homo sapiens), P63096; active = well fitted inhibition curve with a large enough effect, not every such curve was filed as active; inactive = no such curve, though single readings can be large or run the other way; note: potency is the fitted concentration of half-maximal effect; % is set by controls: 0 for no effect and ±100 for the full control effect; nearly all actives have a fitted effect of over 30% in size
ALDH1A1 inh = qHTS Assay for Inhibitors of Aldehyde Dehydrogenase 1 (ALDH1A1) | Aldehyde dehydrogenase 1A1 (Homo sapiens), P00352 | Purified ALDH1A1, NADH fluorescence, propionaldehyde substrate | Potency, µM (top dose mostly 75.3 µM), without a hit: at the highest dose activity, negative = inhibition, most hits filed as inhibitors | 7.3% of 220,000 active;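 note: potency is the fitted concentration of half-maximal effect; plate controls were no enzyme wells and a reference inhibitor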
Target sequence (P00352 whole entry, looked up): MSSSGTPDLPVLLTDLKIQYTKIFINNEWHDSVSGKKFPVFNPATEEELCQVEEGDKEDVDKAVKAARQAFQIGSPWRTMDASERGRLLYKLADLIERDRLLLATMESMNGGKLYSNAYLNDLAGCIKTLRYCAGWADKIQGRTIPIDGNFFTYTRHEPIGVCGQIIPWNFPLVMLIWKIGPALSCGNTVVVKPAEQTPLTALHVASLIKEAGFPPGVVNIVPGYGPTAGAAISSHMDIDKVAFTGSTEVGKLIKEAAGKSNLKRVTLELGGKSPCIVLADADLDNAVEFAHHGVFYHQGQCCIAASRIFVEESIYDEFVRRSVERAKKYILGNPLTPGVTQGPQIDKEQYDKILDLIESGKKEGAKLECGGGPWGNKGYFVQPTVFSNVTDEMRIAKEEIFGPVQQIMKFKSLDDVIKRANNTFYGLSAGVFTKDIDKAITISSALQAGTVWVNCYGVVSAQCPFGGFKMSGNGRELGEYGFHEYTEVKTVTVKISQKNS
HTT cytoprotect = qHTS Multiplex Assay to Identify Dual Action Probes in a Cell Model of Huntington: Cytoprotection (ATP); 0.14% of 230,000 active; AID 1471, 2008; PC12 HTT-Q103 induced, cytoprotection, ATP luminescence, 40 h; Potency, µM (top dose mostly 56.4 µM), for the others: cytoprotection (ATP increase), hits mostly activators; active = well fitted curve in the direction sought with a large enough effect; inconclusive = small, poorly fitted or top-dose-only effect, or another doubt; inactive = no such curve, though single readings can be large; an effect the other way counts as inactive or inconclusive; note: potency is the fitted concentration of half-maximal effect; % of control where 0% means no effect; nearly all actives have a fitted effect of over 45% in size
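PC12 cells stably carrying ecdysone-inducible Htt exon 1 (Q103)–GFP were induced with 100 nM tebufenozide (final) alongside library compounds in a dose series. Cytoprotection was scored as retained ATP by ATPlite luminescence.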
* hit, by the source's call; [ ] = dose if it differs, or a comment. Most compounds without a hit are left out; they make up all but 11% or so of the library. Unless noted, calls come from the whole dose curve; as a rule, active = well fitted inhibition curve with a large enough effect (not every such curve was filed as active); inconclusive = small, poorly fitted or top-dose-only effect, or another doubt; inactive = no such curve, though single readings can be large or run the other way.

Results for Cc1ccc2oc(=O)c3cc(C(=O)Nc4cc(-c5cccc(F)c5)no4)sc3c2c1 ?
PNC assembly inh: 46.5; HPGD inh: -20.7%; HTT aggregate: -15.4%; RGS12 GoLoco inh: 3.2%; ALDH1A1 inh: 17.5%

How did CC(=O)Nc1sc(N/N=C\c2ccco2)nc1-c1cccs1 do in these assays?
PNC assembly inh: inconclusive; HPGD inh: 31.6µM*; HTT aggregate: 2.6%; RGS12 GoLoco inh: 5.7%; ALDH1A1 inh: 17.8µM*; HTT cytoprotect: -14.8%[10 µM]

What do the screens show for `c1ccc2[nH]c3cc4ncnc4cc3nc2c1`?
PNC assembly inh: -81.2*; HPGD inh: -12.0%; HTT aggregate: inconclusive; RGS12 GoLoco inh: 0.3%; ALDH1A1 inh: -7.2%

What do the screens show for `COC(=O)[C@@H]1CC[C@H](C)[C@@H](c2ccc(C)cc2)N1C(=O)c1ccc(/C=N\O[C@@H](C)c2cn([C@H]3COC[C@H]3O)nn2)cc1`?
ALDH1A1 inh: -0.4%[13.5 µM]; HTT cytoprotect: -33.3%[10 µM]

What do the screens show for `Cc1ccc(N=Cc2ccc(N(C)C)cc2)cc1`?
PNC assembly inh: -16.1; HPGD inh: -15.3%; HTT aggregate: -3.8%; RGS12 GoLoco inh: 15.3%; ALDH1A1 inh: 0.562µM*; HTT cytoprotect: 6.8%

Results for C=C(C)CSC1=C(C#N)C(c2ccccc2)CC(=O)N1 (stereo not given) ?
HPGD inh: 25.1µM*; ALDH1A1 inh: 6.31µM*

How did O=C(CC(=O)NC1CCCCC1)N/N=C/c1ccccc1Cl do in these assays?
PNC assembly inh: 34.4; HPGD inh: -17.9%; HTT aggregate: 11.3%; RGS12 GoLoco inh: 3.0%; ALDH1A1 inh: 5.0%; HTT cytoprotect: 42.1%[10 µM]

Results for CC1CC1C(=O)Nc1nc(-c2ccccn2)cs1 (stereo not given) ?
PNC assembly inh: 23.6; HPGD inh: 14.1µM*; HTT aggregate: -42.2%; RGS12 GoLoco inh: 5.6%; ALDH1A1 inh: 10µM*; HTT cytoprotect: -9.6%

What do the screens show for `CCOC(=O)c1ccc(-c2ccc(-c3cc(=O)oc4cc(OC)c(OC)c(OC)c34)cc2)cc1`?
HPGD inh: -5.8%; RGS12 GoLoco inh: 4.8%; ALDH1A1 inh: -6.4%; HTT cytoprotect: -62.3%

Results for CS(=O)(=O)c1ccc2c(c1)sc1nc(=O)c(/C=C3/C=CC(=O)C(O)=C3)c(N)n12 ?
HTT aggregate: -5.3%[9.22 µM]; RGS12 GoLoco inh: 77.6%; ALDH1A1 inh: 12.6µM*; HTT cytoprotect: -5.6%[10 µM]

What do the screens show for `Fc1ccc(/C=C2\CCCC3=C2NC(=S)NC3c2ccc(F)cc2)cc1` (stereo not given)?
PNC assembly inh: 31.2; HPGD inh: 25.1µM*; HTT aggregate: 28.5%; RGS12 GoLoco inh: -2.7%; ALDH1A1 inh: inconclusive; HTT cytoprotect: 26.4%[10 µM]

What do the screens show for `Cc1ccc(C(=O)Oc2oc(-c3ccco3)nc2C=Nc2ccccc2)cc1`?
PNC assembly inh: 1.8; HPGD inh: 7.08µM*; HTT aggregate: 2.8%; RGS12 GoLoco inh: -2.3%; ALDH1A1 inh: inconclusive; HTT cytoprotect: -74.4%

Results for Cn1ncc(S(=O)(=O)Cc2ccccc2)c(Cl)c1=O ?
HTT aggregate: -2.5%[9.22 µM]; RGS12 GoLoco inh: -38.1%; ALDH1A1 inh: 1.12µM*; HTT cytoprotect: -0.9%[10 µM]

How did CC1CC(C)CN(C(=S)Nc2ccc3nc4n(c(=O)c3c2)CCCCC4)C1 (stereo not given) do in these assays?
PNC assembly inh: -15.2; HPGD inh: inconclusive; HTT aggregate: -3.7%; RGS12 GoLoco inh: 1.0%; ALDH1A1 inh: -4.3%; HTT cytoprotect: 20.7%[10 µM]

What do the screens show for `C=CCN(CC=C)C(=S)NC(=O)Cc1cccc2ccccc12`?
HTT aggregate: -7.7%[9.22 µM]; RGS12 GoLoco inh: 13.9%; ALDH1A1 inh: 18.9µM*; HTT cytoprotect: 0.4%[10 µM]

Results for CC1CN(C)C(c2ccccc2)C(C)C12NC(=O)NC2=O (stereo not given) ?
PNC assembly inh: 7.6; HPGD inh: -13.2%; HTT aggregate: 4.4%; RGS12 GoLoco inh: -8.5%; ALDH1A1 inh: 7.08µM*; HTT cytoprotect: 12.6%

What do the screens show for `NS(=O)(=O)c1ccc(NC(=O)CSc2ncnc3ccccc23)cc1`?
HTT aggregate: -1.6%; RGS12 GoLoco inh: 7.7%; ALDH1A1 inh: -1.9%; HTT cytoprotect: 8.91µM*

Results for COc1ccc2[nH]cc(/C=C/C(=O)c3ccccc3)c2c1 ?
HTT aggregate: 2.2%[9.22 µM]; RGS12 GoLoco inh: 3.2%; ALDH1A1 inh: inconclusive; HTT cytoprotect: 0.4%[10 µM]

What do the screens show for `CCN(CC)C(=O)CSc1nc2ccc(NC(=O)CSc3nnc(COc4ccccc4C)n3C)cc2s1`?
PNC assembly inh: 61.4; HPGD inh: 20µM*; HTT aggregate: 3.9%; RGS12 GoLoco inh: 6.9%; ALDH1A1 inh: inconclusive; HTT cytoprotect: -5.3%

Results for CC1(C)CC(=O)c2cnc(N)nc2C1 ?
PNC assembly inh: 17.3; HPGD inh: -12.3%; HTT aggregate: 0.1%; RGS12 GoLoco inh: -9.1%; ALDH1A1 inh: inconclusive; HTT cytoprotect: 10.9%

What do the screens show for `NC(=O)C1CCN(C(=O)c2ccc3c(=O)n(Cc4ccco4)c(SCC(=O)c4ccccc4)nc3c2)CC1`?
HTT aggregate: -0.1%; RGS12 GoLoco inh: -3.8%; ALDH1A1 inh: 14.1µM*; HTT cytoprotect: -34.6%

What do the screens show for `CCOC(=O)c1c(CC(C)C)csc1/N=C/C1C(=O)CCCC1=O`?
HTT aggregate: -5.6%; RGS12 GoLoco inh: 24.8%; ALDH1A1 inh: 11.2µM*; HTT cytoprotect: -1.9%

What do the screens show for `COc1ccc(Cl)cc1NC(=O)NC(C)C`?
HTT aggregate: -1.6%; RGS12 GoLoco inh: 20.4%; ALDH1A1 inh: -3.8%; HTT cytoprotect: -32.4%

Results for Nc1ccc(C(=O)C[C@H](N)C(=O)O)cc1O ?
HPGD inh: -4.8%; RGS12 GoLoco inh: -3.4%[14.2 µM]; ALDH1A1 inh: -2.8%[13.5 µM]; HTT cytoprotect: 12.2%[10 µM]

What do the screens show for `COc1ccc(C(=O)c2ccc(OC)c(OC)c2)cc1`?
PNC assembly inh: -10.5; HPGD inh: -8.9%; HTT aggregate: -2.3%; RGS12 GoLoco inh: 9.6%; ALDH1A1 inh: inconclusive; HTT cytoprotect: -8.7%

How did NC(N)=N/N=C/c1cccc(Cl)c1Cl do in these assays?
HTT aggregate: -27.7%; RGS12 GoLoco inh: 14.3%; ALDH1A1 inh: 8.8%; HTT cytoprotect: -43.3%

What do the screens show for `O=C(O)[C@H]1[C@H](C(=O)O)[C@H](C(=O)O)C[C@@H]1C(=O)O`?
HPGD inh: -9.7%; RGS12 GoLoco inh: -2.2%[14.2 µM]; ALDH1A1 inh: 1.3%[13.5 µM]; HTT cytoprotect: 4.8%[10 µM]

Results for Cc1c(-c2ccccc2)oc2c(C(=O)N3CCN(c4ccc([N+](=O)[O-])cc4)CC3)cccc2c1=O ?
PNC assembly inh: 8.1; HPGD inh: -17.8%; HTT aggregate: 3.98µM*; RGS12 GoLoco inh: 4.9%; ALDH1A1 inh: 3.55µM*; HTT cytoprotect: -25.3%[10 µM]
